Assay results published in PubChem BioAssay (NCATS).
Results filed as inconclusive are left out. Where a call stands in place of a potency, no number is given. The source made the active and inactive calls. The call rests on the fitted dose curve; in most records, active means well fitted inhibition curve with a large enough effect; inconclusive means small, poorly fitted or top-dose-only effect; inactive means flat fitted curve, though single readings scatter.

Assay: qHTS for differential inhibitors of proliferation of Plasmodium falciparum line Dd2 (AID 1882); further: nearly all actives have a fitted effect of over 65% in size
Conditions: Potency: Plasmodium falciparum Dd2 proliferation inhibition; series mostly up to 28.7 µM
Source text: NIH Molecular Libraries Probe Production Network [MLPCN]
NIH National Institute of Allergy and Infectious Diseases [NIAID]
NIH Chemical Genomics Center [NCGC]
Assay Provider: Xinzhuan Su, NIAID
Plasmodium falciparum is a virulent malarial parasite that kills 1-2 million people worldwide each year. Transmitted by mosquitoes, the sporozoite form of the parasite enters the blood stream to infect hepatocytes, where they become merozoites that infect red blood cells (erythrocytes). Within erythrocytes, merozoites begin a […] cycle of growth and division, after which the parasite is released to infect new red blood cells. Gametocytes, which form within erythrocytes as well, circulate in the bloodstream and are ingested by the mosquito, thereby completing the life cycle. To profile malarial isolates for differential chemical responses and to identify inhibitors of malarial growth, an assay that measures P. falciparum growth and replication within erythrocytes was employed. This assay uses a DNA binding fluorescent dye (SYBR Green) to detect parasite DNA following cell lysis. Because mature erythrocytes lack DNA, only Plasmodium-derived DNA is detected. The P. falciparum line Dd2, derived from a malarial isolate from […], was used.
NCGC Assay Protocol Summary:
The SYBR Green viability assay was adapted from a method described previously (Plouffe et al., 2008). For screening 3 ul culture medium was dispensed into 1536 well black clear bottom plates (Aurora Biotechnologies) using a Multidrop Combi (Thermo Fisher Scientific Inc.), 23 nL compounds in DMSO were added by a pin tool (Kalypsys), and 5 ul of erythrocytes infected with P. falciparum line Dd2 (0.3% parasitemia, 2.5% hematocrit final concentration) were added. The plates were incubated at 37 C in a humidified incubator in 5% CO2 for 72 h, and 2 ul lysis buffer (20 mM Tris HCl, 10 mM EDTA, […]% saponin, 1.6% triton X, 10X SYBR Green I supplied as 10,000X […] by Invitrogen) was added to each well. The plates were mixed for 25 sec with gentle shaking and incubated overnight at room temperature in the dark. The following morning, fluorescence intensity at 485(14) nm excitation and 535(25) nm emission wavelengths was measured on an EnVision (Perkin Elmer) plate reader. Plate reads were normalized relative to the control inhibitor (0.29 uM artemisinin) and vehicle (DMSO) wells present on each plate and then corrected by an algorithm using vehicle-only control plates at the beginning and end of the compound plate stack.
Plouffe D, Brinker A, McNamara C, Henson K, Kato N, Kuhen K, Nagle A, Adrian F, Matzen JT, Anderson P, Nam TG, Gray NS, Chatterjee A, Janes J, Yan SF, Trager R, Caldwell JS, Schultz PG, Zhou Y, Winzeler EA. […] Proc Natl Acad Sci U S A. 2008, 105(26), pp 9059-64.
Potency means the concentration at half of the fitted maximal effect.

| Compound | Potency |
| --- | --- |
| c1ccc([C@H]2CN3CCSC3=N2)cc1 | inactive |
| Cc1ccc(N(CC2=NCCN2)c2cccc(O)c2)cc1 | inactive |
| Cc1cn[nH]c1 | inactive |
| N[C@@H]1CONC1=O | inactive |
| CC(=O)Oc1ccccc1C(=O)O | inactive |
| Clc1cccc(Cl)c1NC1=NCCN1 | inactive |
| Cc1[nH]c(=O)c(C#N)cc1-c1ccncc1 | inactive |
| O=c1[nH]cnc2[nH]ncc12 | inactive |
| CCCCNc1cc(C(=O)O)cc(S(N)(=O)=O)c1Oc1ccccc1 | inactive |
| O=c1n(CCCN2CCN(c3cccc(Cl)c3)CC2)nc2ccccn12 | inactive |
| Nc1ccc(S(=O)(=O)Nc2ccnn2-c2ccccc2)cc1 | inactive |
| CNC[C@H](O)c1cccc(O)c1 | inactive |
| CCOC(=O)N1CCC(=C2c3ccc(Cl)cc3CCc3cccnc32)CC1 | 10 µM (active) |
| NS(=O)(=O)c1cc2c(cc1Cl)NC=NS2(=O)=O | inactive |
| CC(C)(Sc1ccc(CCN(CCCCC2CCCCC2)C(=O)NC2CCCCC2)cc1)C(=O)O | inactive |
| NNCCc1ccccc1 | inactive |
| O=C1CCC(N2C(=O)c3ccccc3C2=O)C(=O)N1 (stereo unspecified) | inactive |
| O=NN(CCCl)C(=O)NCCCl | inactive |

| Compound | Potency |
| --- | --- |
| O=C1CCc2cc(OCCCCc3nnnn3C3CCCCC3)ccc2N1 | inactive |
| CN1CCN(CCCN2c3ccccc3Sc3ccc(C(F)(F)F)cc32)CC1 | 12.6 µM (active) |
| OC(CN1CCC(Cc2ccc(F)cc2)CC1)c1ccc(Cl)cc1 (stereo unspecified) | 1.26 µM (active) |
| NCCc1ccc(O)c(O)c1 | inactive |
| Nc1nc2c(ncn2COCCO)c(=O)[nH]1 | inactive |
| CC(C)C[C@H](NC(=O)[C@@H](O)[C@H](N)Cc1ccccc1)C(=O)O | 2.24 µM (active) |
| NC[C@H](O)c1ccc(O)c(O)c1 | inactive |
| Oc1ccc(C2CNCCc3c2cc(O)c(O)c3Cl)cc1 (stereo unspecified) | inactive |
| Cc1[nH]c(=O)c(C#N)cc1-c1ccc2nccn2c1 | inactive |
| NC(=O)c1cnccn1 | inactive |
| CCC(C)N(C)C(=O)c1cc2ccccc2c(-c2ccccc2Cl)n1 (stereo unspecified) | inactive |
| Cc1cnc(NC(=O)C2=C(O)c3ccccc3S(=O)(=O)N2C)s1 | inactive |
| N=c1nc(N2CCCCC2)cc(N)n1O | inactive |
| NCCCC(N)(C(=O)O)C(F)F (stereo unspecified) | inactive |
| CC(C)NCC(O)COc1ccc(COCCOC(C)C)cc1 (stereo unspecified) | inactive |
| Cc1oncc1C(=O)Nc1ccc(C(F)(F)F)cc1 | inactive |
| CCN(CC)CCCC(C)Nc1ccnc2cc(Cl)ccc12 (stereo unspecified) | 10 µM (active) |
| CC(C[N+](C)(C)C)OC(N)=O (stereo unspecified) | inactive |
